Compounds with a hit are over-represented: about 4.2% of the library has one in this group of screens.
NALP1 yeast inh – inhibitors of NALP1 inflammasome in yeast; S. cerevisiae NALP1/ASC/caspase-1 growth, X-gal OD620, 72 h; inhibition, % at 10 µM; 280,000 tested, 0.61% active; AID 2071; in the data active means inhibition mostly above about 24%, no sharp cut-off; inactive means mostly below about 32%
NLRP3 yeast inh – NALP3 inhibition in yeast; Yeast reconstituted NLRP3/ASC/caspase-1, beta-gal luminescence, 24 h; inhibition, % at 10 µM; 330,000 tested, 0.39% active;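 active means inhibition of 50% or more; inactive means inhibition below 50%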
PfHsp90 yeast 2 – reduces growth (ATP signal) of yeast expressing P. falciparum Hsp90; S. cerevisiae expressing PfHsp90, BacTiter-Glo ATP, 48 h; yeast lacking PDR1 and PDR3 efflux regulators; 310,000 tested, 0.32% active; inhibition, % at 9.4 µM;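 active means every replicate shows inhibition above about 80%, whatever the replicate mean, limit read from the data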
tim10-1 inh – inhibits growth of tim10-1 mutant yeast; S. cerevisiae tim10-1 ts strain growth, BacTiter-Glo, 24 h; inhibition, % at 20 µM; 330,000 tested, 2.2% active; AID 463190;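 active means inhibition of at least 40%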;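 further: mutant grown at 25 °C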
TIM10 inh – growth inhibitors of TIM10 yeast strain | AID 463195 | inhibition, % at 10 µM | 330,000 tested, 1.4% active | S. cerevisiae TIM10 strain growth, BacTiter-Glo luminescence, 24 h;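 active means inhibition of 40% or more at the single tested concentration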;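 further: wild-type TIM10 isogenic control strain grown at permissive 25 °C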
tim23-1 inh – inhibits growth of tim23-1 mutant yeast. S. cerevisiae tim23-1 growth, BacTiter-Glo luminescence, 24 h. inhibition, % at 20 µM. 330,000 tested, 1.3% active;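 active means growth inhibition of the mutant yeast at or above 50%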;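 further: temperature-sensitive mutant grown at 25 °C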
TIM10 conf – confirmation of TIM10 yeast growth inhibitors; 4,600 tested, 63% active; AID 463215; inhibition, % at 10 µM; shares compounds with TIM10 inh; S. cerevisiae tim10 strain growth, BacTiter-Glo luminescence, 24 h;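 active means inhibition of yeast growth at or above a set limit in either of two replicates at 10 µM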; further: this counterscreen used the strain with wild-type TIM10
Numbers stand for hits; 0 = inactive; - = not tested or not shown.

SMILES	NALP1 yeast inh	NLRP3 yeast inh	PfHsp90 yeast 2	tim10-1 inh	TIM10 inh	tim23-1 inh	TIM10 conf
O=C(Nc1nc(-c2cccs2)cs1)c1cccc(S(=O)(=O)N2CCCCC2)c1	0	0	0	0	42	0	31
O=C(Nc1ccc2nc3ccccc3nc2c1)c1ccccc1	0	-	0	-	-	-	-
Cc1cccc(-n2c(-c3csc(C(C)C)c3)n[nH]c2=S)c1	0	0	0	0	42	0	0
O=C(Nc1ccc(F)cc1)C1COc2ccccc2O1 (stereo not given)	0	0	0	0	0	0	-
C[C@@H]1CC[C@@]23COC(=O)C2=CCC[C@@H]3[C@@]1(C)CC/C(=C/CO)CO	-	0	0	0	0	0	-
CCn1ncc(Br)c1C(=O)Nc1ccc(C(=O)OC(C)C)cc1	0	0	0	0	43.6	0	0
O=c1cc(-c2ccccc2Cl)oc2cccc(O)c12	0	0	0	0	0	0	-
CC[n+]1c(C)sc2c3ccsc3ccc21	0	0	0	0	0	0	-
Cc1cc(C)nc(N2CCC(C(=O)N3CCN(c4cc(Cl)ccc4C)CC3)CC2)n1	0	0	0	0	46.8	0	0
Cc1cc(=O)oc2cc(OCc3ccc(C(=O)N4CCN(c5ccc([N+](=O)[O-])cc5)CC4)cc3)ccc12	0	-	0	-	-	-	-
CCCCC[C@H](O)/C=C/C1C(=O)C=C[C@H]1C/C=C\CCCC(=O)OC (stereo not given in full)	-	-	0	-	-	-	-
CCOC(=O)[C@@H](C)N(C(=O)OC(C)(C)C)S(=O)(=O)N(Cc1ccccc1)[C@H](C(=O)OC)C(C)C	-	-	0	-	-	-	-
CN(CC1COc2ccccc2O1)C(=S)Nc1ccccc1F (stereo not given)	0	0	0	0	41.1	0	0
NS(=O)(=O)c1ccc(CCNS(=O)(=O)c2cccc3nsnc23)cc1	0	0	0	0	0	0	-
Cc1ccc(-n2nc(-c3ccco3)cc2C(=O)O)cc1	-	0	0	0	0	0	-
O=C(OCCNc1ncc(C(F)(F)F)cc1Cl)c1ccc(S(=O)(=O)N2CCOCC2)cc1	0	0	0	0	0	0	-
COc1ccccc1C1(CC(=O)N2CCCCC2)CCOC(C(C)C)C1 (stereo not given)	0	0	0	0	48	0	0
O=C(CCN1C(=O)c2ccccc2C1=O)NC(=S)Nc1cccc(Cl)c1	0	0	0	0	40.6	0	0
O=C1c2cccc(OCC(=O)N3CCCc4ccccc43)c2CCN1Cc1ccc(F)cc1	0	0	0	0	43	0	0
COc1cc(C(=O)N/N=C/c2ccc(OC(=O)c3cccc(C)c3)cc2)ccc1O	0	0	0	0	0	0	-
Cc1[nH]nc2c1C(c1ccc(-c3ccc(Cl)cc3)o1)C(C#N)=C(N)O2 (stereo not given)	0	0	0	0	0	0	-
CN1CCN(C2Cc3cc(F)ccc3Sc3ccc(Cl)cc32)CC1 (stereo not given)	-	0	0	0	0	0	-
COc1ccc(Br)cc1C(=O)Nc1ccc(C(=O)O)cc1	0	0	0	0	0	0	-
Cc1cc(F)ccc1NCc1cc2c(cc1[N+](=O)[O-])OCO2	0	0	0	0	45.1	0	40.7
Nc1c2c(nc3sc4c(c13)CCCC4)-c1ccccc1CC2	0	0	0	0	43	0	41
SMILES	NALP1 yeast inh	NLRP3 yeast inh	PfHsp90 yeast 2	tim10-1 inh	TIM10 inh	tim23-1 inh	TIM10 conf
S=C(NCc1ccco1)Nc1cc(-c2ccccc2)[nH]n1	0	0	-	0	40.4	0	0
CCN(CC)S(=O)(=O)c1ccc(NC(=O)C2COc3ccccc3O2)cc1 (stereo not given)	0	0	0	0	40	0	35
Cc1ccc(C2CC(c3ccc(Cl)cc3)=NNC2=O)cc1 (stereo not given)	0	0	-	0	0	0	-
COc1ccccc1N1CC(C)(C)C(=O)N(C(=O)c2ccc(C)cc2)C1=S	0	0	0	0	43	0	45
CCOC(=O)c1cnc2c(OC)cccc2c1N1CCN(c2ccccc2OC)CC1	0	0	0	0	41.9	0	0
CCOC(=O)c1cccc(NC(=O)c2ccco2)c1	-	0	0	0	46	0	0
Fc1ccc(/C=N/n2c(-c3cccs3)n[nH]c2=S)cc1	-	0	0	0	44.8	0	0
O=c1c2c3c(sc2ncn1/N=C/c1ccc([N+](=O)[O-])o1)CCCC3	0	0	104.9	0	68.9	0	96.5
Cc1cc2nc(Cl)c(Cl)nc2cc1C	-	0	0	0	0	0	-
O=C(COC(=O)c1ccccc1OC(F)F)Nc1ccc2[nH]c(=O)[nH]c2c1	-	0	-	0	0	0	-
COc1ccc2oc(=O)c(-c3csc(Nc4ccc(O)cc4)n3)cc2c1	0	0	0	0	40.6	0	0
O=C(NCCS(=O)(=O)N1CCCCC1)c1ccccc1	-	0	0	0	0	0	-
NC(=O)Oc1cccc(OC(N)=O)c1	0	0	0	0	0	0	-
CCn1cc(S(=O)(=O)NCc2ccc(OC)cc2)cn1	0	0	0	0	0	0	-
CCOc1cc(/C=C2/COc3ccccc3C2=O)ccc1OCC(=O)N(C)C	0	-	0	-	-	-	-
COc1ccc(S(=O)(=O)N2CC(C)N(C(=O)N3CCOCC3)C2)cc1 (stereo not given)	0	0	0	0	0	0	-
COc1cc(CN2CCN(C(=O)c3ccccc3F)CC2)cc(OC)c1OC	0	0	0	0	0	0	-
COc1ccccc1CNC(=S)NCCc1ccccc1	0	0	0	0	41.2	0	0
CSc1cc(-c2ccc(Cl)cc2)c(C(=O)NN)s1	0	0	-	0	44	0	27
CCC(C(=O)Nc1cccc(C(F)(F)F)c1)c1ccccc1 (stereo not given)	0	0	0	0	40	0	47
CC(=O)c1ccc(OC(=O)N(c2ccccc2)c2ccccc2)cc1	0	0	0	0	63	0	0
Brc1ccc(CSc2nnc(-c3cnccn3)n2Cc2ccco2)cc1	0	0	0	0	45	0	0
O=[N+]([O-])c1ccc(N/N=C/c2cccnc2)cc1	0	0	0	0	41.8	0	0
CCOc1ccc(Cl)cc1S(=O)(=O)N1CCCC1	0	0	0	0	0	0	-
O=C(ONc1ccc(N=NC(=O)c2ccccc2O)cc1)c1ccccc1	0	0	0	0	42	0	0
SMILES	NALP1 yeast inh	NLRP3 yeast inh	PfHsp90 yeast 2	tim10-1 inh	TIM10 inh	tim23-1 inh	TIM10 conf
S=C(Nc1cccc(Br)c1)c1ccccc1	0	0	0	0	43.2	0	44.0
S=c1[nH]nc(-c2ccc(Br)o2)n1Cc1ccccc1	0	0	0	0	46	0	35
CC(=O)c1cnc2nc(SCc3ccc(C)cc3)nn2c1C	0	0	0	0	0	0	-
Cc1ccc(CNC(=O)[C@]2(C)CCC[C@@]3(C)C4CC[C@@]5(C)C[C@]4(CCC32)CC5=O)cc1 (stereo not given in full)	-	0	0	0	0	0	-
Cc1cccc(N2C(=O)CC(Sc3nccc(C)n3)C2=O)c1 (stereo not given)	0	0	0	0	0	0	-
COc1cc(C(=O)c2ccccc2C(=O)O)c(OC)c2c1CCCC2	-	-	0	-	-	-	-

High-throughput results from PubChem BioAssay.
